Data as given in PubChem BioAssay (NCATS).
Results filed as inconclusive are left out. Entries that show only a call come without a potency. Activity calls are given as the source filed them. Calls follow the shape of the dose curve; as a rule, active = well fitted cell-killing curve with a large enough effect; inconclusive = small, poorly fitted or top-dose-only effect, or effect the other way; inactive = no such curve, though single readings can be large or run the other way. Non-standard residues stand in square brackets, D forms with d. Residues, ends and D or L forms follow the SMILES beside them. *: point of attachment. Sta = CC(C)C[C@H](N)[C@@H](O)CC(=O)O; Isovaleryl = CC(C)CC(=O)*
Potency is read from the fitted curve at half-maximal effect.

Assay: Quantitative High-Throughput drug screen in 47 multiple myeloma cell lines against the NCATS MIPE library collection: MOLP8_DSMZ cell viability assay (AID 1918977); also: nearly all actives have a fitted effect of over 45% in size
Conditions: MOLP8 myeloma viability, CellTiter-Glo ATP luminescence, 48 h; series mostly up to 45.8 µM
Description: PI: Beverly A. Mock Ph.D.
Laboratory of Cancer Biology and Genetics,
Center for Cancer Research, National Cancer Institute,
National Institute of Health, Bethesda, Maryland
Drug resistance and disease progression are common in multiple myeloma (MM) patients, underscoring the need for new therapeutic combinations. […] We hypothesized that effective combinations would reduce MYC expression and enhance p16 activity. […] These preclinical data identify potentially useful drug combinations for evaluation in drug-resistant MM and reveal potential mechanisms of combined drug sensitivity.
Described herein is the primary MIPE qHTS used to cherrypick compounds. Validated compounds were then further tested for potential synergistic activiy.
[1] Peat TJ, Gaikwad SM, Dubois W, Gyabaah-Kessie N, Zhang S, Gorjifard S, Phyo Z, Andres M, Hughitt VK, Simpson RM, Miller MA, Girvin AT, Taylor A, Williams D, D'Antonio N, Zhang Y, Rajagopalan A, Flietner E, Wilson K, Zhang X, Shinn P, Klumpp-Thomas C, McKnight C, Itkin Z, Chen L, Kazandijian D, Zhang J, Michalowski AM, Simmons JK, Keats J, Thomas CJ, Mock BA. Drug combinations identified by high-throughput screening promote cell cycle transition and upregulate Smad pathways in myeloma. Cancer Lett. 2023 Aug 1;568:216284. doi: 10.1016/j.canlet.2023.216284. Epub 2023 Jun 24. PMID: 37356470; PMCID: PMC10408729.
SEQUENCE No. (e.g., 1, 2, 3, etc.); […] (e.g., Cells, Incubation, Reagent, etc.); VALUE and DESCRIPTION.
1; Cells; 5 uL; white, solid bottom 1536-well Greiner assay plate.
2; Compounds; 23 nL; Kalypsis pin tool (Wako USA) equipped with a 1536-well pin head to transfer to the assay plates.
3; Incubation; 48 hours; 37C incubation.
4; Reagent;5uL; CellTiter Glo (Promega).
5; Detector; 425V; Luminescence; Viewlux PerkinElmer.
NOTES (numbers refer to Sequence numbers above)
1. The cell-based screening methods employed in this study were like those previously published. Briefly, the corresponding myeloma cell lines were screened in 1,536-well plates with 500 cells, 5-uL per well for inhibition of cell viability (assessed by measuring ATP levels with CellTiterGlo).
2. NCATS MIPE 4.0 library of approved and investigational drugs were added using the Kalypsis pin tool. Wells treated with DMSO only for 100% viability and media only for 0% viability were used as controls.
3. The assay plates were covered and incubated for 48 hours in a 37C, 5% CO2 incubator with controlled humidity.
4. After 48 hours, CellTilter-GloTM luminescent substrate mix (Promega) reagent was added to the assay plate and plates we incubated for 5 min at room temperature.
5. Signal was measured as median relative luminescence units on a ViewLux (PerkinElmer) multiplate reader.
[1] Heske CM, Davis MI, Baumgart JT, Wilson K, Gormally MV, Chen L, Zhang X, Ceribelli M, Duveau DY, Guha R, Ferrer M, Arnaldez FI, Ji J, Tran HL, Zhang Y, Mendoza A, Helman LJ, Thomas CJ. Matrix Screen Identifies Synergistic Combination of PARP Inhibitors and Nicotinamide Phosphoribosyltransferase (NAMPT) Inhibitors in Ewing Sarcoma. Clin Cancer Res. 2017 Dec 1;23(23):7301-7311. doi: 10.1158/1078-0432.CCR-17-1121. Epub 2017 Sep 12. PMID: 28899971; PMCID: PMC6636827.
With `COc1ccccc1N1CCN(CCN(C(=O)C2CCCCC2)c2ccccn2)CC1` the Potency was “inactive”. For `CN(C)c1ccc(O)c2c1C[C@H]1C[C@H]3[C@H](N(C)C)C(=O)C(C(N)=O)=C(O)[C@@]3(O)C(=O)C1=C2O`, the Potency was 20.9 µM (active). In the case of `O=c1cc(N2CCOCC2)oc2c(-c3ccccc3)cccc12`, the Potency is reported as 7.43 µM (active). With `Cc1nc2n(c(=O)c1CCN1CCC(c3noc4cc(F)ccc34)CC1)CCCC2` the Potency was “inactive”. In the case of `Cc1nc(-c2ccc(OCC(C)C)c(C#N)c2)sc1C(=O)O`, the Potency is reported as 2.96 µM (active). With `Cc1cc(C2CCCCC2)n(O)c(=O)c1` the Potency was 4.18 µM (active). For `OC(CN1CCN(c2cccc(Cl)c2)CC1)C(c1ccccc1)c1ccccc1` (stereo not given), the Potency was “inactive”. For `CCC[C@@H]1C[C@@H](C(=O)N[C@@H]([C@H]2O[C@H](SC)[C@H](O)[C@@H](O)[C@H]2O)[C@@H](C)O)N(C)C1`, the Potency was “inactive”. With `Nc1cc(C(Cl)=C(Cl)Cl)c(S(N)(=O)=O)cc1S(N)(=O)=O` the Potency was “inactive”. In the case of `Cc1ccc(C)c(OCCCC(C)(C)C(=O)O)c1`, the Potency is reported as “inactive”. In the case of `C[C@@H](c1ncncc1F)[C@](O)(Cn1cncn1)c1ccc(F)cc1F`, the Potency is reported as “inactive”. In the case of `O=C(c1ccccc1)c1ccc2n1CCC2C(=O)O` (stereo not given), the Potency is reported as “inactive”. With `O=C(OC1C[C@H]2CC[C@@H](C1)[N+]21CCCC1)C(O)(c1ccccc1)c1ccccc1` (stereo not given in full) the Potency was “inactive”. With `Nc1cccc2c1CN(C1CCC(=O)NC1=O)C2=O` (stereo not given) the Potency was “inactive”. For `CCN(CC)C(=S)SSC(=S)N(CC)CC`, the Potency was 0.0093 µM (active). With `CC(C)(S)[C@@H](N)C(=O)O` the Potency was “inactive”. For `CCc1nc(N)nc(N)c1-c1ccc(Cl)cc1`, the Potency was “inactive”. With `O=c1c(O)c(-c2ccc(O)cc2O)oc2cc(O)cc(O)c12` the Potency was “inactive”. For `Cc1cc(=O)c2c(O)c3c(O)cc(=O)c4c3c3c(cc(O)c1c23)C(C)(C)C=4O`, the Potency was 2.64 µM (active). In the case of `CCCCCCCCCCCCCCCCCCCCCCO`, the Potency is reported as “inactive”. With `CC(C)CC(=O)N[C@H](C(=O)N[C@H](C(=O)N[C@@H](CC(C)C)[C@@H](O)CC(=O)N[C@@H](C)C(=O)N[C@@H](CC(C)C)[C@@H](O)CC(=O)O)C(C)C)C(C)C` (Isovaleryl-VV[Sta]A[Sta]-OH) the Potency was “inactive”. In the case of `c1ccc2[nH]c(-c3cscn3)nc2c1`, the Potency is reported as “inactive”. With `Cc1ccc(NC(=O)c2ccc(CN3CCN(C)CC3)cc2)cc1Nc1nccc(-c2cccnc2)n1` the Potency was “inactive”. With `CC(C)[N+]1(C)[C@@H]2CC[C@H]1CC(OC(=O)C(CO)c1ccccc1)C2` (stereo not given in full) the Potency was “inactive”. With `Cc1cc(=O)oc2cc(O)ccc12` the Potency was “inactive”. For `C[C@H](Cc1ccc(O)c(O)c1)[C@@H](C)Cc1ccc(O)c(O)c1`, the Potency was 5.26 µM (active). With `CCOC(=O)C1=C[C@@H](OC(CC)CC)[C@H](NC(C)=O)[C@@H](N)C1` the Potency was “inactive”. For `CC(C)C[C@H](NC(=O)[C@H](Cc1ccccc1)NC(=O)c1cnccn1)B(O)O`, the Potency was 0.0093 µM (active). In the case of `COc1cc2nc(N3CCN(C(=O)C4CCCO4)CC3)nc(N)c2cc1OC` (stereo not given), the Potency is reported as “inactive”. With `CC(=O)NC[C@H]1CN(c2ccc(N3CCOCC3)c(F)c2)C(=O)O1` the Potency was 7.43 µM (active). For `CN(C)c1ccc2nc3ccc(=[N+](C)C)cc-3sc2c1`, the Potency was 3.32 µM (active). For `c1cnc2cc3c(cc2n1)C1CNCC3C1`, the Potency was “inactive”. With `COc1cc(C(C)=O)ccc1OCCCN1CCC(c2noc3cc(F)ccc23)CC1` the Potency was “inactive”. For `COC(=O)C1=C(C)NC(C)=C(C(=O)OCCCN2CCC(c3ccccc3)(c3ccccc3)CC2)C1c1cccc([N+](=O)[O-])c1` (stereo not given), the Potency was “inactive”. In the case of `CC(=O)O[C@H]1C(=O)[C@@]2(C)C([C@H](OC(=O)c3ccccc3)[C@]3(O)C[C@H](OC(=O)[C@H](O)[C@@H](NC(=O)c4ccccc4)c4ccccc4)C(C)=C1C3(C)C)[C@]1(OC(C)=O)CO[C@@H]1C[C@@H]2O` (stereo not given in full), the Potency is reported as “inactive”. In the case of `Nc1ccn([C@@H]2O[C@H](CO)[C@@H](O)C2O)c(=O)n1` (stereo not given in full), the Potency is reported as “inactive”. With `Nc1nc(Cl)nc2c1ncn2[C@H]1C[C@H](O)[C@@H](CO)O1` the Potency was 0.0833 µM (active). With `O=P(O)(O)C(O)(Cn1ccnc1)P(=O)(O)O` the Potency was “inactive”. For `CCN(CCO)CCCC(C)Nc1ccnc2cc(Cl)ccc12` (stereo not given), the Potency was “inactive”. In the case of `O=C(NOCC1CC1)c1ccc(F)c(F)c1Nc1ccc(I)cc1Cl`, the Potency is reported as 14.8 µM (active).
